Bioassay records: PubChem BioAssay, The Scripps Research Institute Molecular Screening Center
A selection: hits, their analogues and other compounds. The true share with any hit is near 4.1%.
DAX1 inh-1: inhibitors of human orphan nuclear receptor DAX1 (NR0B1) | 340,000 tested, 0.99% active | AID 504766 | inhibition, % at 6.75 µM | HEK293 Gal4-DAX1 luciferase reporter, luminescence;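 active = inhibition above the mean over all tested compounds plus 3 SD, cut at about 4.2% in these data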;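 also: 0% = DAX1-transfected cells with DMSO and 100% = empty-vector control cells with DMSO; inhibition shows as a rise in luminescence from relieved DAX1 repression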
hgDAF12 agonist: agonists of H. glycines DAF-12 nuclear receptor. HEK293 GAL4-hgDAF12 UAS-luciferase reporter, agonist luminescence; normalized to butyrate control. activation, % at 6.8 µM. 370,000 tested, 1.8% active. AID 687014;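 active = activation above a cutoff set at the mean of all screened compounds plus 3 SD, cut at about 10% in these data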;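 also: 0% = DMSO wells and 100% = sodium butyrate wells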
ssDAF12 agonist: S. stercoralis DAF-12 activation, primary screen; HEK293 ssDAF-12/GRIP1 lit1-tk-luc reporter, luminescence; % of 3 µM dafachronic acid response; activation, % at 6.8 µM; 370,000 tested, 1% active;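 active = activation above the mean over all tested compounds plus 3 SD, cut at about 0.9% in these data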;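 also: 0% = DMSO-only wells and 100% = 3 µM delta7-dafachronic acid wells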
hcDAF12 agonist: activates DAF-12 receptor from parasite H. contortus; HEK293 hcDAF-12 lit1-tk-luc reporter, luminescence; 0% DMSO, 100% Δ7-dafachronic acid; activation, % at 6.8 µM; 370,000 tested, 1.4% active; AID 652067;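 active = activation above the mean of all tested compounds plus 3 SD, cut at about 5.5% in these data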;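 also: 100% = response to 3 µM Δ7-dafachronic acid high control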
DAX1 inh-2: DAX1 (NR0B1) inhibition, primary screen. inhibition, % at 6.8 µM. 370,000 tested, 1.1% active. HEK293T StAR-luciferase reporter, SF-1/DAX-1 repression relief. AID 652010;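 active = inhibition above the mean over all tested compounds plus 3 SD, cut at about 3.6% in these data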;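 also: 0% = DAX-1 cells with DMSO and 100% = cells lacking DAX-1 with DMSO; higher inhibition means more luminescence from relief of DAX-1 repression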
LXR ag: counter-screen for hcDAF-12 agonists: agonists of human LXR-beta | shares compounds with hcDAF12 agonist | HEK293 Gal4-LXR tk-luc reporter, luminescence, 24 h; normalized: DMSO 0%, positive control 100% | activation, % at 6.8 µM | 3,400 tested, under 10 active | AID 743027;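 active = mean percent activation of the reporter above a cutoff set as the average over tested compounds plus their standard deviation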
Target sequence (P55055 whole entry, looked up, the tested form may be a part): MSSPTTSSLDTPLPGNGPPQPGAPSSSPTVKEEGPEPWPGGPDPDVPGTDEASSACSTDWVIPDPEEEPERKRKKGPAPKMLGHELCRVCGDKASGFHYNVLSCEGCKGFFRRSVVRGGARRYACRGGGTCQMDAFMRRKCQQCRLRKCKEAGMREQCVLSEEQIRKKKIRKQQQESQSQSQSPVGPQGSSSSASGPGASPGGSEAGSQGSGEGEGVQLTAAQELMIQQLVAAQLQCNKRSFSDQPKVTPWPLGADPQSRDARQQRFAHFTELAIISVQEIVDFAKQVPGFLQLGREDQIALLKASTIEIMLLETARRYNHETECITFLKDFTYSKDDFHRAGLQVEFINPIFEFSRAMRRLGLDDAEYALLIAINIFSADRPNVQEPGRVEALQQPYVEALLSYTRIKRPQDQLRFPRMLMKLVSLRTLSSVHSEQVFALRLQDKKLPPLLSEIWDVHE
hcDAF12 conf: hcDAF-12 agonism, confirmation assay | shares compounds with hcDAF12 agonist | HEK293 hcDAF-12 lit1-tk-luc reporter, luminescence; % of Δ7-dafachronic acid response | activation, % at 6.8 µM | 3,400 tested, 61% active | AID 743032;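 active = mean activation across triplicate tests above the threshold derived from the earlier primary screen, cut at about 5.5% in these data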;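 also: 0% = DMSO only wells and 100% = 3 µM Δ7-dafachronic acid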
hgDAF12 conf: hgDAF-12 agonism, confirmation assay; shares compounds with hgDAF12 agonist; HEK293 GAL4-hgDAF12 luciferase reporter, agonist mode; percent of butyrate response; activation, % at 6.8 µM; 3,300 tested, 80% active; AID 743050;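 active = mean activation over triplicate wells above the hit cutoff derived from the earlier primary screen, cut at about 11% in these data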;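 also: 0% = DMSO low control and 100% = 2 mM sodium butyrate high control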
LXRb DAF12 ctr: LXR-beta agonism as DAF-12 counter-screen. AID 743051. shares compounds with hgDAF12 agonist. HEK293 Gal4-LXR luciferase reporter, 24 h. activation, % at 6.8 µM. 3,300 tested, under 10 active;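 active = mean activation of the triplicate above a set limit carried over from the primary screen, none filed active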
An asterisk follows results filed as active.

`Cc1ccccc1C(=O)Nn1cnc2ccccc2c1=O` gave DAX1 inh-1 1, hgDAF12 agonist 15*, ssDAF12 agonist 1.7*, hcDAF12 agonist 9.8*, DAX1 inh-2 1, LXR ag 0, hcDAF12 conf 8.6*, hgDAF12 conf 8 and LXRb DAF12 ctr 0.
`Cc1ccc(COc2ccc(/C=N/O)cc2)cc1` gave DAX1 inh-1 5.5*, hgDAF12 agonist 17*, ssDAF12 agonist 1.4*, hcDAF12 agonist 7.8*, DAX1 inh-2 2, LXR ag 1, hcDAF12 conf 7.0*, hgDAF12 conf 17* and LXRb DAF12 ctr 1.
For Nc1ccc2c(c1)C(=O)C(=O)c1ccccc1-2 the results were DAX1 inh-1 -4, hgDAF12 agonist -17, ssDAF12 agonist -4, hcDAF12 agonist -8 and DAX1 inh-2 -5.
Screening C[C@H]1[C@@H](OC(=O)Nc2ccc(Cl)cc2)CC[C@@]23CCCN2C(=O)CCC[C@@H]13 returned hgDAF12 agonist 0, ssDAF12 agonist -1 and hcDAF12 agonist -2.
`Oc1cccc(C=NCc2ccccc2)c1O` gave DAX1 inh-1 -1, hgDAF12 agonist -1, ssDAF12 agonist -1, hcDAF12 agonist -1 and DAX1 inh-2 -1.
`COc1ccc(-n2c(COc3ccc(Cl)cc3)nnc2SCC(=O)Nc2ccc(Oc3ccccc3)cc2)cc1` gave hgDAF12 agonist 5, ssDAF12 agonist -2, hcDAF12 agonist -3 and DAX1 inh-2 -1.
`CCN(CC)CCn1c(NC(=O)c2ccccc2O)nc2ccccc21` gave DAX1 inh-1 0, hgDAF12 agonist 5, ssDAF12 agonist 0, hcDAF12 agonist 5 and DAX1 inh-2 -1.
For Fc1ccccc1-c1ccc(/C=N/Nc2nc3ccccc3[nH]2)o1 the results were DAX1 inh-1 1, hgDAF12 agonist 21*, ssDAF12 agonist 3.4*, hcDAF12 agonist 13*, DAX1 inh-2 2, LXR ag 1, hcDAF12 conf 13*, hgDAF12 conf 18* and LXRb DAF12 ctr 1.
Screening CC(Sc1nnc(CN2CCCC2)n1Cc1ccccc1)C(=O)Nc1ccc(F)cc1Cl (stereo unspecified) returned DAX1 inh-1 3, hgDAF12 agonist -1, ssDAF12 agonist -1, hcDAF12 agonist 0 and DAX1 inh-2 -2.
Screening O=C(Nc1nccs1)c1ccc(-c2ccc(Cl)cc2)o1 returned DAX1 inh-1 4.6*, hgDAF12 agonist 17*, ssDAF12 agonist 1.3*, hcDAF12 agonist 6.6*, DAX1 inh-2 4.3*, LXR ag 2, hcDAF12 conf 4, hgDAF12 conf 22* and LXRb DAF12 ctr 1.
Screening O=C(Nc1cccc(O)c1)c1c(O)c2ccccc2[nH]c1=O returned DAX1 inh-1 5.0*, hgDAF12 agonist 13*, ssDAF12 agonist 3.9*, hcDAF12 agonist 14*, DAX1 inh-2 2, LXR ag 2, hcDAF12 conf 15*, hgDAF12 conf 24* and LXRb DAF12 ctr 1.
For COC(=O)CSc1nc2ccc(C)cc2[nH]1 the results were DAX1 inh-1 1, hgDAF12 agonist 0, ssDAF12 agonist -1, hcDAF12 agonist 2 and DAX1 inh-2 1.
For O=C1c2ccccc2C2=Nc3ccccc3SC(c3cccc(F)c3)C12 (stereo unspecified) the results were DAX1 inh-1 0, hgDAF12 agonist -3, ssDAF12 agonist -1, hcDAF12 agonist -1 and DAX1 inh-2 0.
`Cc1ccc2nc(-c3ccccc3)c(Cc3cccc(F)c3)n2c1` gave hgDAF12 agonist 14*, ssDAF12 agonist 1, hcDAF12 agonist 8.7*, DAX1 inh-2 2, LXR ag 0, hcDAF12 conf 5, hgDAF12 conf 4 and LXRb DAF12 ctr 0.
